Data reported in the antibiotic and cytotoxicity screens of Wong et al. (2023).
About 1,500 (3.8%) of roughly 39,000 compounds were called active. The full list was thinned out, with actives kept by preference.

The compounds below were run on HSkMC (human skeletal muscle cells) (assay: cytotoxicity call (relative viability < 0.9)). Details: 10 µM.

Compound | cytotoxicity call
C[C@@H](O)C#Cc1ccc2c(c1)O[C@H](CN(C)C(=O)Cc1ccccn1)[C@@H](C)CN([C@@H](C)CO)S2(=O)=O | inactive
Cc1ccc(-c2ccc3c(c2)O[C@@H](CN(C)C(=O)NC(C)C)[C@@H](C)CN([C@H](C)CO)S3(=O)=O)cc1 | inactive
C[C@H](CO)N1C[C@H](C)[C@@H](CN(C)S(=O)(=O)c2cccs2)Oc2ccc(NS(=O)(=O)c3ccc(F)cc3)cc2C1=O | inactive
C[C@@H]1CCCCO[C@@H](CN(C)C(=O)Nc2cccc3ccccc23)[C@H](C)CN([C@H](C)CO)C(=O)c2cc(NS(=O)(=O)c3cccs3)ccc2O1 | inactive
C[C@H](CO)N1C[C@H](C)[C@@H](CN(C)Cc2ccccc2)OCc2ccccc2-c2c(n(C)c3ccccc23)C1=O | inactive
C[C@@H]1CN([C@H](C)CO)C(=O)Cc2cc(NS(=O)(=O)c3cccs3)ccc2O[C@H]1CN(C)S(=O)(=O)c1ccc(F)cc1 | inactive
C[C@@H]1CCCCO[C@H](CN(C)S(=O)(=O)c2ccccc2)[C@@H](C)CN([C@@H](C)CO)C(=O)c2cc(NC(=O)C3CCCCC3)ccc2O1 | inactive
CCC(=O)NC[C@H](Cc1ccc(OCCc2nc(-c3ccccc3)oc2C)cc1)N/C(C)=C\C(=O)c1ccc(C(F)(F)F)cc1 | active
NC(=O)c1cccc(S(N)(=O)=O)c1 | inactive
COc1ccc(NC(=O)N(C)C[C@@H]2Oc3c(NS(C)(=O)=O)cccc3C(=O)N([C@@H](C)CO)C[C@@H]2C)cc1 | inactive
COc1ccc(-c2nc(N3CCOCC3)c3sc(CN(C)c4ncc(C(=O)NO)cn4)cc3n2)cn1 | active
CC(=O)O.Cc1c(-c2ccc(O)cc2)n(Cc2ccc(OCCN3CCCCCC3)cc2)c2ccc(O)cc12 | inactive
COc1ccc(NC(=O)Nc2ccc3c(c2)C(=O)N([C@H](C)CO)C[C@@H](C)[C@@H](CN(C)Cc2ccc(C(F)(F)F)cc2)O3)cc1 | inactive
Cc1cn(CCN2CCN(c3ccccc3-c3cc(C#N)cc(C(=O)NCCCN4CCCC4)c3)CC2)c2ccccc12 | active
C[C@@H]1CN([C@H](C)CO)C(=O)c2cccc(NC(=O)Nc3ccc(C(F)(F)F)cc3)c2O[C@@H]1CN(C)S(=O)(=O)c1ccc(Cl)cc1 | inactive
CCCCCS(=O)(=O)CCCCCCCCCCn1c(-c2ccc(O)cc2)c(C)c2cc(O)ccc21 | active
CC(C)(C)[S@@](=O)N1Cc2cc(C(=O)NCCc3ccncc3)nc(-c3cccc(-c4ccc(C#N)cc4)c3)c2[C@H]1CCO | inactive
CC[C@@H](C)N[C@H]1CCS(=O)(=O)C1 | inactive
C[C@@H]1CN([C@@H](C)CO)C(=O)c2cccc(NC(=O)Nc3ccccc3)c2O[C@H]1CN(C)Cc1ccc(Cl)c(Cl)c1 | inactive
COc1ccc(S(=O)(=O)Nc2ccc3c(c2)CC(=O)N([C@@H](C)CO)C[C@@H](C)[C@H](CN(C)Cc2ccc(Oc4ccccc4)cc2)O3)cc1 | inactive

Compound | cytotoxicity call
C[C@@H]1CN([C@@H](C)CO)C(=O)c2cc(NC(=O)Nc3ccc(C(F)(F)F)cc3)ccc2O[C@@H]1CN(C)C(=O)Nc1ccc2c(c1)OCO2 | active
O=C(C[C@H]1CC[C@@H](NC(=O)c2cccnc2)[C@@H](CO)O1)NCCN1CCCCC1 | inactive
C[C@H]1CN([C@@H](C)CO)C(=O)Cc2cc(NC(=O)C3CCCCC3)ccc2O[C@@H]1CN(C)Cc1ccc(Cl)c(Cl)c1 | inactive
COc1ccc(NC(=O)N(C)C[C@H]2Oc3c(NC(=O)Nc4ccc(C(F)(F)F)cc4)cccc3C(=O)N([C@H](C)CO)C[C@@H]2C)cc1 | inactive
COc1ccc([Si](C)(C)[C@@H]2[C@@H](CCn3cc(CCO)nn3)O[C@]3(C(=O)N(Cc4cccc(N5C(=O)c6cccc7cccc5c67)c4)c4ccccc43)[C@H]2C)cc1 | active
COc1ccc(S(=O)(=O)N2C[C@H](O)COC[C@H]3O[C@H](CC(=O)NCCCN4CCOCC4)CC[C@@H]32)cc1 | inactive
COc1ccc(NC(=O)Nc2ccc3c(c2)C(=O)N([C@H](C)CO)C[C@@H](C)[C@H](CN(C)S(=O)(=O)c2c(C)noc2C)OCCCC[C@@H](C)O3)cc1 | inactive
C[C@@H]1CCCCO[C@H](CN(C)Cc2ccc(C(F)(F)F)cc2)[C@H](C)CN([C@@H](C)CO)C(=O)c2cc(NC(=O)Cc3ccccc3)ccc2O1 | inactive
C[C@H]1CN([C@@H](C)CO)C(=O)Cc2cc(NS(=O)(=O)c3cccs3)ccc2O[C@@H]1CN(C)Cc1ccncc1 | inactive
Cc1ccc(S(=O)(=O)Nc2ccc3c(c2)C(=O)N([C@@H](C)CO)C[C@@H](C)[C@@H](CN(C)C(=O)Nc2cccc4ccccc24)OCCCC[C@H](C)O3)cc1 | inactive
N#C[C@@H]1[C@H](c2ccc(C#Cc3ccccn3)cc2)[C@@H](CO)N1C(=O)CN1CCOCC1 | inactive
O=C1c2ccccc2C(=O)c2c(NCCNCCO)ccc(NCCNCCO)c21 | active
COc1ccc(NC(=O)Nc2cccc3c2O[C@H](CN(C)Cc2ccc(-c4ccccc4)cc2)[C@H](C)CN([C@@H](C)CO)C3=O)cc1 | inactive
C[C@@H]1CN([C@@H](C)CO)C(=O)Cc2cc(NS(=O)(=O)c3cn(C)cn3)ccc2O[C@@H]1CN(C)C(=O)Nc1ccc(F)cc1 | inactive
NS(=O)(=O)C#Cc1ccccc1 | active
COc1ccc(C#Cc2ccc3c(c2)[C@]2(C(=O)N3)[C@H](C(=O)N3CCc4cc(OC)c(OC)cc4C3)[C@H]3C(=O)O[C@H](c4ccccc4)[C@H](c4ccccc4)N3[C@@H]2c2ccc(O)cc2)cc1 | inactive
CCc1nc2ccccc2c(C(=O)Nc2cccc(Cl)c2)c1C | inactive
C[C@@H]1CN([C@H](C)CO)C(=O)c2cc(NC(=O)Nc3cccc4ccccc34)ccc2O[C@H]1CN(C)Cc1ccc(C(=O)O)cc1 | inactive
CCOc1cc(OCC)cc(C(=O)N[C@@H](Cc2ccc(-n3cc(-c4ccc(C(=O)NO)s4)nn3)cc2)C(=O)OC)c1 | inactive
C[C@@H]1CN([C@@H](C)CO)C(=O)c2cc(NC(=O)Nc3ccc(F)cc3)ccc2O[C@@H]1CN(C)Cc1ccc(C(F)(F)F)cc1 | active

Compound | cytotoxicity call
Cc1cc(C)nc(NS(=O)(=O)c2ccc(NC(=O)c3cccn(OCc4ccc(F)cc4)c3=O)cc2)n1 | inactive
COc1ccc(NC(=O)Nc2ccc3c(c2)C(=O)N([C@@H](C)CO)C[C@H](C)[C@@H](CN(C)C(=O)Cc2ccccc2)OCCCC[C@@H](C)O3)cc1 | inactive
Cc1ccc(OCCn2c(CC(C)(C)C)nc3ccccc32)cc1 | inactive
C[C@@H]1CCCCO[C@@H](CN(C)C(=O)Nc2ccc(F)cc2)[C@@H](C)CN([C@@H](C)CO)C(=O)c2cc(NC(=O)Cc3ccccc3)ccc2O1 | inactive
COc1cc2nc(N3CCCN(Cc4ccccc4)CC3)nc(Nc3ccc(F)c(Cl)c3)c2cc1OC | active
C[C@@H]1CCCCO[C@@H](CN(C)S(C)(=O)=O)[C@@H](C)CN([C@H](C)CO)C(=O)c2cc(NC(=O)CCCN(C)C)ccc2O1 | inactive
COc1ccccc1CNC(=O)C[C@@H]1C[C@H]2c3cc(NC(=O)c4ccc5c(c4)OCO5)ccc3O[C@H]2[C@@H](CO)O1 | inactive
C[C@H]1CN([C@@H](C)CO)C(=O)c2cc(NC(=O)Nc3ccc(F)cc3)ccc2O[C@@H]1CN(C)CC1CCCCC1 | inactive
C[C@@H]1CN([C@H](C)CO)C(=O)Cc2cc(NC(=O)C3CCCCC3)ccc2O[C@@H]1CN(C)Cc1ccc(-c2ccccc2)cc1 | active
Cc1ccc2c(c1)/C(=C/c1ccncc1)c1cc3ccccc3nc1-2 | inactive
C=CCOC(=O)[C@H]1[C@@H]2C(=O)O[C@@H](c3ccccc3)[C@@H](c3ccccc3)N2[C@@H](c2ccc(OCCOC(=O)[C@H]3C[C@H]4C(=O)N5CCC[C@H]5C(=O)N4[C@H]3c3cccc(OCCO)c3)cc2)[C@]12C(=O)Nc1ccccc12 | inactive
CC(=O)N[C@@H](Cc1ccccc1)C(=O)O | inactive
C[C@@H]1CN([C@@H](C)CO)C(=O)Cc2cc(NC(=O)Nc3ccc(C(F)(F)F)cc3)ccc2O[C@H]1CN(C)Cc1ccc(Oc2ccccc2)cc1 | active
O=C(Nc1cccc(C(F)(F)F)c1)c1ccc2ccccc2c1 | inactive
C[C@@H]1CN([C@H](C)CO)C(=O)c2cc(NC(=O)Nc3ccc(C(F)(F)F)cc3)ccc2O[C@@H]1CN(C)CC1CCCCC1 | active
CN(C)C(=O)c1cccc(-c2cccc(-c3nc(C(=O)NC4CCCCC4)cc4c3[C@@H](CCO)N([S@@](=O)C(C)(C)C)C4)c2)c1 | active
CN1C(=O)c2cc(NC(=O)Cc3cccs3)ccc2OC[C@@H]2O[C@H](CC(=O)NCCCN3CCOCC3)CC[C@H]21 | inactive
C[C@@H]1CN([C@@H](C)CO)C(=O)c2cccc(NC(=O)Nc3ccccc3)c2O[C@@H]1CN(C)Cc1ccc(Oc2ccccc2)cc1 | inactive
C[C@@H]1CN([C@H](C)CO)C(=O)c2cc(NC(=O)Cn3cnnn3)ccc2O[C@@H]1CN(C)C(=O)Nc1ccc(C(F)(F)F)cc1 | inactive
